# ChEMBL document CHEMBL1961873, “Compounds: GSK PKIS; Assays: Nanosyn kinase panel” (2012)
# Molecular target: Tyrosine-protein kinase Lyn (Homo sapiens) (UniProt P07948)
# Details: at 0.1 µM
# Chain of Tyrosine-protein kinase Lyn (Homo sapiens) (P07948 2-512 limits assumed): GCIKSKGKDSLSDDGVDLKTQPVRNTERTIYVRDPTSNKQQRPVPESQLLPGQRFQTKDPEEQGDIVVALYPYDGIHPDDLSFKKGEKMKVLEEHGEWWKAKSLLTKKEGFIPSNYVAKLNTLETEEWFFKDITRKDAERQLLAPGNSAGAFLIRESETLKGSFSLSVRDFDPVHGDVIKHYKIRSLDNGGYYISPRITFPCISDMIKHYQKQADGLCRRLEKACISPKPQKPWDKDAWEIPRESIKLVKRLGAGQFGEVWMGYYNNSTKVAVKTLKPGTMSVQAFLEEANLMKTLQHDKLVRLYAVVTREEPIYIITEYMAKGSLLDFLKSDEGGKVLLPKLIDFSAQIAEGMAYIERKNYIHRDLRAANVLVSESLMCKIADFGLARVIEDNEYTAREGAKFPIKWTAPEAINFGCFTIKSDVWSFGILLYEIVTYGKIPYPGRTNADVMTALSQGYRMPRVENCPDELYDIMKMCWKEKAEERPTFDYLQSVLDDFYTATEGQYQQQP
row,Compound,inhibition [%]
1,COc1cccc(-n2ncc3c(N/N=C/c4ccc(C)cc4)ncnc32)c1,5.91
2,COc1cc2ncnc(Nc3ccc4c(cnn4Cc4ccccc4)c3)c2cc1OC,7.01
3,Cc1ccc(NC(=O)CC2CC2)cc1-c1ccc(C(=O)NCC2CC2)cc1,4.03
4,COc1ccc2ncnc(Nc3ccc(OCc4ccccc4)cc3)c2c1,1.2
5,Nc1nccc(-c2c(-c3ccc(F)cc3)ncn2CCCN2CCOCC2)n1,2.71
6,CN(C)C(=O)O[C@@H]1CN[C@@H](C#Cc2cc3ncnc(Nc4ccc(OCc5cccc(F)c5)c(Cl)c4)c3s2)C1,0.28
7,Cc1cc(O)cc(C)c1/C=C/c1cncc(C(=O)N(C)C)c1,3.61
8,Cc1cc(-c2ccccn2)cc(C)c1/C=C/c1cncc(-c2nn[nH]n2)c1,0.35
9,CN(C)C(=O)O[C@H]1CN[C@H](C#Cc2cc3ncnc(Nc4ccc(OCc5cccc(F)c5)c(Cl)c4)c3s2)C1,1.48
10,Oc1cccc(-c2nc(-c3ccccc3)[nH]c2-c2ccncc2)c1,6.99
11,c1ccc(Cc2nc3ccc(Nc4ncnc5ccccc45)cc3[nH]2)cc1,2.45
12,CCn1c(-c2nonc2N)nc2ccc(F)cc21,3.75
13,Cc1ccc2c(-c3ccnc(Nc4ccc5c(c4)OCCO5)n3)c(-c3ccc(C(F)(F)F)cc3)nn2n1,1.57
14,N#Cc1c(NC(=O)c2ccccc2F)sc2c1CCCC2,-0.31
15,CCOc1nccc2c1nc(-c1nonc1N)n2CC,2.33
16,Nc1ccc(C#Cc2cncnc2Nc2ccc(OCc3cccc(F)c3)c(Cl)c2)cc1,3.04
17,Cc1nc(-c2ccccc2)n2nc(NCCCN3CCOCC3)ncc12,2.14

row,Compound,inhibition [%]
1,CN(c1ccc(NC(=O)Nc2ccc(OC(F)(F)F)cc2)cc1)c1ccnc(Nc2cccc(S(N)(=O)=O)c2)n1,37.1
2,COc1ccc(-c2nn3ncccc3c2-c2ccnc(Nc3cccc(C(F)(F)F)c3)n2)cc1,3.78
3,COC(=O)c1ccc2c(c1)C(=Cc1cc(Br)c(O)c(Br)c1)C(=O)N2,2.84
4,Cc1ccc2c(-c3ccnc(Nc4cccc(C(F)(F)F)c4)n3)c(-c3ccccc3)nn2n1,8.81
5,NS(=O)(=O)c1ccc(Nc2cc(-c3cccc(O)c3)n[nH]2)cc1,3.6
6,COc1cc(/C=N/Nc2ncnc3c2cnn3C(C)C)ccc1O,11.2
7,Cc1ccc2c(c1)/C(=N/Nc1ccc(S(N)(=O)=O)cc1)C(=O)N2,0.75
8,OCc1ccc(-c2nc(-c3ccccn3)c(-c3ccc4c(c3)OCO4)[nH]2)cc1,3.09
9,CC(C)c1ccc(Nc2nccc(-c3cnn4ncccc34)n2)cc1,2.28
10,O=S(=O)(CCOCc1ccc(-c2ccc3ncnc(Nc4ccc(OCc5cccc(F)c5)c(Cl)c4)c3c2)o1)c1ccccc1,-1.61
11,O=C1Nc2ccccc2/C1=C/Nc1ccc2[nH]c(=O)[nH]c2c1,7.45
12,CCCN1CCCC(c2ccc(Nc3nc(Nc4cc(F)ccc4C(N)=O)c4cc[nH]c4n3)c(OC)c2)C1 (stereo unspecified),3.89
13,CN(C)c1cc2c(Nc3ccc4c(cnn4Cc4ccccc4)c3)ncnc2cn1,2.82
14,CCS(=O)(=O)c1ccc(OC)c(Nc2nccc(N(C)c3ccc4c(C)n[nH]c4c3)n2)c1,37.7
15,CCn1c(-c2nonc2N)nc2c(C#CC(C)(C)O)nc(OCCNC)cc21,2.97
16,COc1cc(Nc2nccc(-c3cnn4ncccc34)n2)cc(OC)c1,2.46

# Molecular target: Tyrosine-protein kinase Lyn (Homo sapiens) (UniProt P07948)
# Details: at 1 µM
row,Compound,inhibition [%]
1,COc1cccc(-n2ncc3c(N/N=C/c4ccc(C)cc4)ncnc32)c1,18.6
2,COc1cc2ncnc(Nc3ccc4c(cnn4Cc4ccccc4)c3)c2cc1OC,40.7
3,Cc1ccc(NC(=O)CC2CC2)cc1-c1ccc(C(=O)NCC2CC2)cc1,6.24
4,COc1ccc2ncnc(Nc3ccc(OCc4ccccc4)cc3)c2c1,4.75
5,Nc1nccc(-c2c(-c3ccc(F)cc3)ncn2CCCN2CCOCC2)n1,5.84
6,CN(C)C(=O)O[C@@H]1CN[C@@H](C#Cc2cc3ncnc(Nc4ccc(OCc5cccc(F)c5)c(Cl)c4)c3s2)C1,1.62
7,Cc1cc(O)cc(C)c1/C=C/c1cncc(C(=O)N(C)C)c1,6.35
8,Cc1cc(-c2ccccn2)cc(C)c1/C=C/c1cncc(-c2nn[nH]n2)c1,9.56
9,CN(C)C(=O)O[C@H]1CN[C@H](C#Cc2cc3ncnc(Nc4ccc(OCc5cccc(F)c5)c(Cl)c4)c3s2)C1,3.94
10,Oc1cccc(-c2nc(-c3ccccc3)[nH]c2-c2ccncc2)c1,25.4
11,c1ccc(Cc2nc3ccc(Nc4ncnc5ccccc45)cc3[nH]2)cc1,8.65
12,CCn1c(-c2nonc2N)nc2ccc(F)cc21,5.9
13,Cc1ccc2c(-c3ccnc(Nc4ccc5c(c4)OCCO5)n3)c(-c3ccc(C(F)(F)F)cc3)nn2n1,4.82
14,N#Cc1c(NC(=O)c2ccccc2F)sc2c1CCCC2,0.82
15,CCOc1nccc2c1nc(-c1nonc1N)n2CC,4.84
16,Nc1ccc(C#Cc2cncnc2Nc2ccc(OCc3cccc(F)c3)c(Cl)c2)cc1,3.28
17,Cc1nc(-c2ccccc2)n2nc(NCCCN3CCOCC3)ncc12,2.72

row,Compound,inhibition [%]
1,CN(c1ccc(NC(=O)Nc2ccc(OC(F)(F)F)cc2)cc1)c1ccnc(Nc2cccc(S(N)(=O)=O)c2)n1,83.6
2,COc1ccc(-c2nn3ncccc3c2-c2ccnc(Nc3cccc(C(F)(F)F)c3)n2)cc1,10.3
3,COC(=O)c1ccc2c(c1)C(=Cc1cc(Br)c(O)c(Br)c1)C(=O)N2,12.9
4,Cc1ccc2c(-c3ccnc(Nc4cccc(C(F)(F)F)c4)n3)c(-c3ccccc3)nn2n1,47.8
5,NS(=O)(=O)c1ccc(Nc2cc(-c3cccc(O)c3)n[nH]2)cc1,3.96
6,COc1cc(/C=N/Nc2ncnc3c2cnn3C(C)C)ccc1O,52.7
7,Cc1ccc2c(c1)/C(=N/Nc1ccc(S(N)(=O)=O)cc1)C(=O)N2,4.77
8,OCc1ccc(-c2nc(-c3ccccn3)c(-c3ccc4c(c3)OCO4)[nH]2)cc1,3.31
9,CC(C)c1ccc(Nc2nccc(-c3cnn4ncccc34)n2)cc1,4.7
10,O=S(=O)(CCOCc1ccc(-c2ccc3ncnc(Nc4ccc(OCc5cccc(F)c5)c(Cl)c4)c3c2)o1)c1ccccc1,-0.4
11,O=C1Nc2ccccc2/C1=C/Nc1ccc2[nH]c(=O)[nH]c2c1,23.2
12,CCCN1CCCC(c2ccc(Nc3nc(Nc4cc(F)ccc4C(N)=O)c4cc[nH]c4n3)c(OC)c2)C1 (stereo unspecified),4.64
13,CN(C)c1cc2c(Nc3ccc4c(cnn4Cc4ccccc4)c3)ncnc2cn1,10.6
14,CCS(=O)(=O)c1ccc(OC)c(Nc2nccc(N(C)c3ccc4c(C)n[nH]c4c3)n2)c1,82.8
15,CCn1c(-c2nonc2N)nc2c(C#CC(C)(C)O)nc(OCCNC)cc21,3.02
16,COc1cc(Nc2nccc(-c3cnn4ncccc34)n2)cc(OC)c1,23.6
